The supplement of paper PMC3334620
Whole data set: some 33,000 sequences, median “E-score (-0.5 to 0.5)” near -0.043, cut for the highest 2% near 0.37. The entries come from a sample that favours the highest values as a whole.

Each sequence was assayed against T1, Upc2 (UniProt Q12151) (assay: PBM E-score (8-mer binding enrichment) (E-score (-0.5 to 0.5)); higher = stronger / more preferred TF binding). Settings: protein concentration: 200 nM; construct: GST-full length.
T1 sequence: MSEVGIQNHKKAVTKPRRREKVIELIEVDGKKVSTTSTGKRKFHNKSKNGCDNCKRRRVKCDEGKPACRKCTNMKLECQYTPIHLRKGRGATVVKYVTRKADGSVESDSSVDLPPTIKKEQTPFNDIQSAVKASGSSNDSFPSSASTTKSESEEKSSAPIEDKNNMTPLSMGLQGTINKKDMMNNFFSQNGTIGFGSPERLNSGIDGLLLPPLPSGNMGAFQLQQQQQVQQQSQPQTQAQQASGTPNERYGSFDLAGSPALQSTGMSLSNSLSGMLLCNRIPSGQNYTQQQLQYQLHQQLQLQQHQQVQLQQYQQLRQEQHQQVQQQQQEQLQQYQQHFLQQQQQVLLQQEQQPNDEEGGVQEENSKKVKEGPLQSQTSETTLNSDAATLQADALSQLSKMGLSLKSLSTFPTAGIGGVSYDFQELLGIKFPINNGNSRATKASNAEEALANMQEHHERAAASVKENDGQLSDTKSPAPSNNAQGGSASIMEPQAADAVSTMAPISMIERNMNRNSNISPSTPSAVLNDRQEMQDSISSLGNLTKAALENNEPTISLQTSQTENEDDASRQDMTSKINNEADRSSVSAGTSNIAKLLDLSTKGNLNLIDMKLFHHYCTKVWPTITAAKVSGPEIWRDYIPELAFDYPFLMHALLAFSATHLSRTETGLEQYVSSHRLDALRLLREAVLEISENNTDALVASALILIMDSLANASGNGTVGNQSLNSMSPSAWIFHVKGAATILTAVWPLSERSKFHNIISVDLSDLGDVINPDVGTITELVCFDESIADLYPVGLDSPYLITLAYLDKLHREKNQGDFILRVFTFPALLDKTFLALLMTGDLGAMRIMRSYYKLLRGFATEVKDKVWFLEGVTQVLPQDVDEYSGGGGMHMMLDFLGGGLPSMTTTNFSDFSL
Method: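 Universal 'all 10-mer' protein binding microarrays (Agilent AMADID 015681) probed with GST-tagged S. cerevisiae TFs (full-length or DBD) made by in vitro transcription/translation (PURExpress), about 100-200 nM. Bound TF was detected with fluorescent anti-GST. Each ungapped 8-mer (which stands for itself and its reverse complement) is scored by the PBM enrichment score (E-score), a modified Wilcoxon-Mann-Whitney statistic from -0.5 to +0.5, computed with the Universal PBM Analysis Suite. Scale: above 0.35 generally sequence-specific binding.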

Row | Sequence | PBM E-score
1 | AGTATGGC | -0.129
2 | CTAGAGCA | -0.192
3 | GTCGTTCA | 0.467
4 | GAATCGTA | 0.387
5 | CGAACGGA | 0.223
6 | CTAGTGTC | 0.0134
7 | AACTACCT | -0.152
8 | AGCTCTCA | -0.214
9 | ATATCTAC | 0.0208
10 | ATGCTGAA | -0.151
11 | AGTCGTTG | 0.0644
12 | CTGTTGGC | -0.209
13 | GACGAACC | 0.0416
14 | GTTTCGGA | 0.219
15 | GCTCGTAA | 0.456
16 | ACTCGTAC | 0.472
17 | TCTCTCCA | -0.118
18 | AAATACGT | 0.109
19 | CAACGGGG | -0.0318
20 | AGTTTGGC | -0.015
21 | TCCGTAAA | 0.357
22 | TGCAAGAA | -0.0985

Row | Sequence | PBM E-score
23 | GTAGGAAC | 0.13
24 | AACGAAAC | 0.37
25 | CGCAAGCG | 0.115
26 | AAACGAGG | 0.481
27 | GATTCCCC | -0.214
28 | GCGTCGTA | 0.468
29 | CTGGCGAA | -0.174
30 | CCAAGAAG | -0.227
31 | AGCGGGTC | -0.0751
32 | AAGAACGG | 0.0306
33 | GCGTCGAA | -0.0193
34 | CTACGGAA | 0.0194
35 | CAACGGCA | -0.0468
36 | GGAGTCCC | -0.172
37 | GGATCGTA | 0.422
38 | CATACGCA | 0.313
39 | CAAGACAA | -0.0401
40 | CATGTTAA | 0.0636
41 | AGTACAGA | -0.0613
42 | CCCGTACC | 0.383
43 | GCGAGGAC | -0.102
44 | CACATACG | 0.401

Row | Sequence | PBM E-score
45 | TAATACCA | -0.0667
46 | ACGTTAAA | 0.269
47 | CGCCTATC | -0.0576
48 | CGTACCCA | 0.376
49 | CGCGTATA | 0.451
50 | GCCTTGAA | -0.189
51 | GAAACGGC | 0.187
52 | GAGAGGGA | -0.272
53 | ACTCGTAA | 0.433
54 | CACGGCTC | -0.128
55 | GCGTACGC | 0.281
56 | GACCAATC | -0.117
57 | ACAGATTA | -0.111
58 | ATTATGAG | -0.102
59 | AGTCGTAA | 0.379
60 | GACGACGC | 0.0643
61 | GGTTGCTA | -0.126
62 | TCAGACAA | -0.17
63 | CCTCGTCC | -0.3
64 | CCTCGTAA | 0.444
65 | AAAGGAGC | -0.113
66 | CTTCATCC | -0.177

Row | Sequence | PBM E-score
67 | ACAGTAGC | -0.0133
68 | GCACGGGA | 0.0149
69 | ACCGACAT | 0.199
70 | GATACGGA | 0.278
71 | CCAAACGA | 0.476
72 | CATAAACG | 0.462
73 | CATGTACA | -0.00834
74 | ACCTGGGA | -0.245
75 | CTAAACGC | 0.416
76 | ACCGTATC | 0.345
77 | AGTACCCA | -0.131
78 | ACCGTAAG | 0.185
79 | CTATACCC | 0.0307
80 | AGTATATG | 0.0175
81 | ATTCGTTA | 0.346
82 | AACGAGAG | 0.425
83 | AGGAACGG | 0.322
84 | ATAGTACG | 0.221
85 | AACGCGTT | 0.248
86 | GAACGGTA | 0.283
